Screening data deposited in PubChem BioAssay by University of Kansas High Throughput Screening Laboratory.
The list is not random: actives were taken first. Their share in the collection is about 3.6%.
Pf apPOL block – Pf-apPOL DNA polymerase inhibition; Recombinant Pf-apPOL, molecular beacon fluorescence, 1.5 h; inhibition, % at 10 µM; 210,000 tested, 0.25% active
mHTT CaM bind – disrupts binding of mutant huntingtin to calmodulin; P42858; AlphaScreen His-mHTT/GST-CaM binding, luminescence; inhibition, % at 15 µM; 190,000 tested, 3.6% active; AID 1671202;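 further: 0% = both proteins with DMSO and 100% = one protein alone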
Numbers without * were called inactive; nt = not tested or not shown. No stated cut-off is given here; in the data, active means inhibition above about 50%; inactive means the rest.

SMILES	Pf apPOL block	mHTT CaM bind
O=C(CCS(=O)(=O)c1ccccc1)N1CCC(c2nnc(-c3ccc(F)cc3)o2)CC1	-5.9	-3.2
Cc1cccc(CN2CCc3nc(N4CCN(c5ncccn5)CC4)ncc3C2)c1	0.8	100.1*
CC(=O)N1CCc2ccccc2C1C(=O)N1CCN(c2cccc(Cl)c2)CC1 (configuration not stated)	-2.8	77.9*
COc1ccc(C2CC(c3ccco3)=Nc3ccccc3S2)cc1OC (configuration not stated)	-2.3	46.0
CSC1=NCCN1C(=O)c1ccc(C(C)(C)C)cc1	-16.3	3.0
COc1ccc(CN2CCC(C(=O)NCc3ccccc3Cl)CC2)c(OC)c1	-4.6	-0.9
COc1cc(Cl)cc(/C=C2/NC(=O)NC2=O)c1O	-5.1	6.0
CCN(CC)CCNC(=O)CN1C(=O)/C(=C/c2ccc(Cl)cc2)Sc2ccccc21	3.9	59.0*
Cc1cnn(C(C)c2nnc(NC3CC3)s2)c1 (configuration not stated)	nt	-0.5
COc1ccc(-c2cc3nc4c(c(=O)n3[nH]2)CN(C(=O)Cc2cccc(C)c2)CC4)cc1	4.0	36.7
CCNC(=O)C1CCCN(c2nc3ncn(CC(=O)NC4CCCCC4)c(=O)c3s2)C1 (configuration not stated)	-3.7	-5.3
CCCCCCCCCn1c[n+](CCCCCCCCC)c2cc(C)c(C)cc21	nt	100.2*
COc1ccc(C(=O)Nc2nnc(C3CC(=O)N(c4ccccc4)C3)o2)cc1 (configuration not stated)	-2.7	7.5
CC1=NN(c2cccc(Cl)c2)C(=O)/C1=C/c1ccc(Cl)c([N+](=O)[O-])c1	3.2	76.0*
O=C(NC1CC1)C1CC(=O)N(c2ccc3c(c2)CCN3C(=O)C2CC2)C1 (configuration not stated)	-7.7	-5.4
Cn1c(C2CCN(C(=O)c3ccc(Cl)s3)C2)nc2cccnc21 (configuration not stated)	-4.7	1.4
COC(=O)c1cnc2nc(C)ccc2c1Nc1ccc(F)c(Cl)c1	-5.0	-0.3
COc1ccc(OC)c2sc(NC(=O)c3sc(C)nc3C)nc12	-2.6	38.9
Cc1ccc(CNC(=O)c2oc3ccc(S(=O)(=O)N4CCCCC4)cc3c2C)cc1	-6.3	-10.0
COc1ccc(C2CC(c3cccc(C)c3)n3nc(N)nc3N2)cc1 (configuration not stated)	-0.8	-0.5
O=[N+]([O-])c1cc(F)c(N2CCCC2)cc1N1CCCC1	1.3	59.1*
O=[N+]([O-])c1cc(C(F)(F)F)ccc1N1CCCCC1	1.3	nt
COCC(=O)Nc1c(-c2ccccc2)n[nH]c1C1CC1	-6.0	41.7
O=C(Nc1c2c(nn1-c1ccc([N+](=O)[O-])cc1)CS(=O)(=O)C2)c1cccs1	-1.9	5.0
COc1cc(Br)c(S(=O)(=O)N2CCN(c3ccc(C)c(C)c3)CC2)cc1OC	0.9	53.4*
SMILES	Pf apPOL block	mHTT CaM bind
COc1ccc(NC2=C(N(C)C)C(=O)c3ccccc3C2=O)cc1	-4.8	62.6*
c1ccc(Oc2nc(N3CCCCC3)nc3c2CN(Cc2cccnc2)CC3)cc1	-2.5	52.8*
Cc1ccc(C)c(NC(=O)Cn2ccc3c(=O)[nH]ccc32)c1	9.3	-3.7
O=C(CSc1cn(Cc2ccccc2Cl)c2ccccc12)N1CCCCC1	-6.9	53.0*
Cc1ccc(S(=O)(=O)N2C=Cc3ccccc3C2c2c[nH]c3ccccc23)c(C)c1 (configuration not stated)	11.9	55.0*
Cc1nnc2ccc(-c3cccc(NC(=O)c4cc(Br)ccc4Cl)c3)nn12	-4.5	56.9*
CCCCC(=O)N1C/C=C\C(c2ccc(OC)cc2)N(Cc2ccc(F)cc2)C(=O)[C@@H]1Cc1ccccc1 (some centres not stated)	-0.4	47.4
O=C(c1ccc(Br)o1)N1CCCCCC1	-10.5	4.3
c1ccc(C2=NN3C(C2)c2ccccc2OC32CCCCC2)cc1 (configuration not stated)	-0.9	44.0
COc1cc(/C=C(\C#N)c2nc3ccccc3[nH]2)cc(OC)c1O	-1.3	43.0
O=C(Nc1ccc(Cl)cc1)c1ccc(Br)c(S(=O)(=O)Nc2ccccn2)c1	2.7	-0.1
COc1ccc(NC(=O)c2c(NCc3ccccn3)sc3c2CCC(C)C3)c(OC)c1 (configuration not stated)	-16.7	49.0
CC(=O)N1CCN(c2nc3c(s2)CC(C(=O)Nc2cccc(C(C)(C)C)c2)CC3)CC1 (configuration not stated)	1.7	54.3*
CSc1cccc(NC(=O)NCCC2CCN(S(=O)(=O)c3ccc(C)cc3)CC2)c1	-4.7	25.5
O=C(N/C(=C\c1ccccc1F)C(=O)N1CC2CC(C1)c1cccc(=O)n1C2)c1ccccc1 (configuration not stated)	-5.2	6.0
CCOc1ccc(-c2cc3n(n2)CCCN(C(=O)NCCOC)C3)cc1	-2.5	13.3
Cc1ccc2c(c1)C(=O)NC1(CCN(C(=O)NC3CCCCC3)CC1)N2C	0.3	-0.2
O=C(O)c1ccc(N=Cc2cc(Br)ccc2O)cc1	0.7	1.0
Cc1ccc(C(=O)CSc2nc(N)c(C(=O)c3ccc(C)cc3)s2)cc1	6.1	nt
Cc1ccc(-n2cc(-c3ccc4c(c3)OCO4)[nH]c2=O)cc1Cl	-7.5	86.0*
Cc1nc(NCCNS(=O)(=O)c2cc(F)ccc2C)cc(N(C)C)n1	0.0	-4.7
